# Compound activity (PubChem)
# Sfp inh – inhibitors of Bacillus subtilis Sfp phosphopantetheinyl transferase | Q9F4F7 | Biochemical Sfp PPTase activity, qHTS | Potency, µM, for inactives: largest response in the series, negative = inhibition, usual class: inhibitors | actives 3.5% (n = 310,000) | AID 1490;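 note: the enzyme is Sfp with the accession as filed and its product quenches rhodamine fluorescence; potency is the fitted concentration of half-maximal effect; 0% = enzyme reaction without inhibitor and -100% = no enzyme wells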
#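 With Hepes-Na pH 7.6 buffer containing 10 mM MgCl2, Sfp (15 nM) modified BHQ-2-YbbR (12.5 uM) using rhodamine-CoA (5 uM). Two reads 30 minutes apart at 525/598 nm yielded each well's rate.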
# Giardia killer – kills Giardia lamblia. activity change, % at 7.66 µM, hits read low. Giardia lamblia trophozoite viability. actives 0.15% (n = 340,000); in the data active = activity change below about -80%; inconclusive = between about -30% and that limit;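 note: parasites exposed to compound for two days anaerobically before the ATP read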
#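 Killing of trophozoites was scored by loss of ATP luminescence after a 48 hrs anaerobic exposure to compounds at 37 deg C, using 100 cells per well.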
# ELG1 DNA repair – blocks ELG1-dependent DNA repair in HEK293T cells | HEK293T ELG1-luciferase reporter, luminescence, 16 h; DNA damage induced by 5-fluorouridine | Potency, µM (doses to about 46.1 µM), for inactives: at the highest dose activity change, negative = inhibition, hits mostly inhibitors | AID 504467 | actives 2.3% (n = 330,000); note: potency is the fitted concentration of half-maximal effect; nearly all actives have a fitted effect of over 55% in size
#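 Cells (2,000 per well) received 5-fluorouridine plus test compound or DMSO and were incubated 16 hr at 37 °C, 5% CO2. Luciferase activity was read by luminescence 30 min after ONE-Glo addition; signal suppression marked inhibition of damage-induced ELG1 function.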
# FBPA coupling cs – coupling enzyme interference in Giardia aldolase counter-screen; coupling enzyme system counterscreen, AmpLite Red fluorescence; activity change, negative = inhibition, % at 58.2 µM, hits read low; actives 0.67% (n = 290,000); in the data active = activity change below about -30%
#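 Coupling enzymes only (glyceraldehyde-3-phosphate) + compound, at 57.5 uM final, 10 min RT; add substrate/coupling/AmpLite Red mix, 20 min RT; fluorescence ex 525/em 598 nm. Actives flag coupling-system interference.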
# An asterisk follows results filed as active; ? = inconclusive; · = no result shown. Most compounds without a hit are left out; they make up all but 5.5% or so of the library. Unless noted, calls come from the whole dose curve; as a rule, active = well fitted curve in the direction sought with a large enough effect; inconclusive = small, poorly fitted or top-dose-only effect, or another doubt; inactive = no such curve, though single readings can be large; an effect the other way counts as inactive or inconclusive. Unless noted, % is set by controls: 0 for no effect and ±100 for the full control effect.
SMILES,Sfp inh,Giardia killer,ELG1 DNA repair,FBPA coupling cs
CC(C)(C)c1cc(C(=S)N2CCCC2)cc(C(C)(C)C)c1O,40µM*,4,9%,-1
COc1cc2[nH]c(=O)n(CCC(=O)N3CCN(Cc4ccccc4)CC3)c(=O)c2cc1OC,-7%,16,?,-3
O=C(Oc1ccc(C(=S)N2CCCCC2)cc1)c1ccccc1,22µM*,38,4%,2
COc1ccc(N2CC(C(=O)Nc3nnc(SCC(=O)N4CCOCC4)s3)CC2=O)cc1 (configuration not stated),50µM*,18,2%,·
O=C(CCCn1c(=O)c2sccc2n(Cc2ccc(F)cc2)c1=O)NCc1ccco1,27%,18,21µM*,4
Cc1cc(F)ccc1S(=O)(=O)Nc1ccccc1C(=O)N1CCCC1,·,4,23%,·
CCN1CCN(Cc2ccc(NC(=O)c3ccc(C)c(NC(=O)c4nccnc4N)c3)cc2C(F)(F)F)CC1,89µM*,-7,?,-7
CC(=O)NCCNc1ncnc2ccc(-c3ccccc3C(F)(F)F)cc12,30%,·,·,0
Oc1ccc(NC(=S)Nc2ccc(F)cc2)cc1,-12%,14,14%,3
CCOC(=O)C1=CNS(=O)(=O)NC1c1ccc2ccccc2c1 (configuration not stated),·,-2,28%,·
COc1ccc(NS(=O)(=O)c2ccc(N/N=C(\C)c3ccncc3)c([N+](=O)[O-])c2)cc1,-10%,3,18µM*,4
CCOc1ccc(Nc2nc(Cc3nnc(SCC(=O)N(CC)CC)n3C)cs2)cc1,32µM*,-20,?,-2
CCOC(=O)c1sc(NC(=O)c2cc(-c3ccccc3C)nc3ccccc23)c(C#N)c1C,45µM*,6,?,6
CCn1ccc(C(=O)N2CCN(c3ncccn3)CC2)n1,5%,-2,22%,·
Cc1[nH]c(C)c(Cl)c(=O)c1Cl,12%,·,·,2
CCCn1nc(C(=O)Nc2nc(-c3ccccn3)cs2)c2ccccc2c1=O,·,-23,7.3µM*,·
CCc1ccc2nc(N3C(=O)C(O)=C(C(=O)c4ccco4)C3c3cccs3)sc2c1 (configuration not stated),-16%,10,?,5
CN(C)c1ncc2ncc(=O)n(Cc3ccc(F)cc3)c2n1,7%,·,·,0
CSC1=C(C#N)C(c2cccs2)CC(=O)N1C (configuration not stated),1%,·,-1%,2
CCN(CC)CCN(Cc1cc2cc(C)ccc2[nH]c1=O)C(=S)NCc1ccco1,56µM*,24,-22%,-20
Cc1cccc(N2CCN(C(=S)Nc3ccc4nc(N5CCN(C)CC5)cc(C)c4c3)CC2C)c1 (configuration not stated),7%,-89*,12%,-1
COc1ccc(/C=C/C(=O)c2ccc(O)cc2)cc1,1%,?,?,6
Cc1ccnc(SCC(=O)c2ccc(Br)s2)n1,79µM*,-15,?,-1
CC1(C)CC(Nc2ccc(Nc3ccccc3)cc2)CC(C)(C)N1,20µM*,6,-22%,-12
COc1ccc(OCC(O)CN2CCC(CN3C(=O)c4cccc5cccc(c45)C3=O)CC2)cc1 (configuration not stated),-2%,16,8%,-2
SMILES,Sfp inh,Giardia killer,ELG1 DNA repair,FBPA coupling cs
CCOC(=O)N/N=C(C)/C=C/c1ccco1,-1%,-1,?,1
COc1ccc(Cl)cc1C(=O)C1CCCN(Cc2cnc(N3CCOCC3)s2)C1 (configuration not stated),-12%,11,-16%,1
Cc1ccc(NS(=O)(=O)c2ccc(Br)s2)nc1,?,-12,-3%,-37*
Cn1nc(-c2ccc(F)cc2)nc2c(=O)n(C)c(=O)nc1-2,·,-89*,·,·
O=C(Cc1nc2ccccc2[nH]1)c1cccc([N+](=O)[O-])c1,14µM*,-4,4.1µM*,-20
Oc1ccc(C(c2nnnn2C2CCCC2)N2CCc3ccccc3C2)cc1 (configuration not stated),50µM*,-6,18%,3
O=c1oc2cc(O)ccc2cc1-c1nc2c(s1)CCc1ccccc1-2,56µM*,12,?,-14
O=C(Oc1ccc(Br)cc1C(=S)N1CCOCC1)c1ccc(F)cc1,32µM*,-4,19%,·
COc1cc(Cl)ccc1OCc1cc(C(=O)NCc2cc(C(C)C)no2)no1,2%,-12,?,·
CCOC(=O)C1=C(C)N(c2ccccc2)C(=O)/C1=C\c1ccc(O)c(OC)c1,6.3µM*,6,?,3
COc1ccc(CN2CCN(Cc3nc4ccccc4s3)CC2CCO)c(C)c1C (configuration not stated),1%,-23,16µM*,-2
Cc1nc(SCC(=O)N2CCCCCC2)c2c(=O)n(C)c(=O)n(CC(C)C)c2n1,·,-1,·,·
CCOC(=O)CCC(=O)Nc1cc(S(=O)(=O)N2CCOCC2)ccc1N1CCCCC1,·,22,23%,·
CCCn1c(NC(=O)c2cccc(S(=O)(=O)N3CCCC3)c2)nc2ccccc21,5%,0,8.2µM*,-13
Cc1cc(=O)oc2cc(OCC(=O)N3CCOCC3)c(Cl)cc12,·,21,14%,·
COCCn1c(=NC(=O)c2cc(-c3cccs3)nc3ccccc23)sc2cc(S(N)(=O)=O)ccc21,7%,2,6.5µM*,-3
CC1=C(C(=O)O)N2C(=O)C(NC(=O)c3c(F)cccc3F)C2SC1 (configuration not stated),·,-20,20%,·
COc1ccc(C2=NC(C)(C)Cc3cc(OC)c(OC)cc32)cc1OC,-1%,5,-4%,1
CCOC(=O)N1CCN(Cc2nc3cc(NC(=O)c4ccco4)ccc3n2C)CC1,1%,-6,20%,·
Cc1cccc(NC(=O)CNC(=O)CN2C(=O)NC3(CCCc4ccccc43)C2=O)c1C (configuration not stated),·,-2,-9%,·
O=C(NC1CCCCCC1)c1c2c(nc3ccccc13)CCN(Cc1ccccc1)C2,4%,8,?,-1
O=C(COc1ccc(Br)cc1)Nc1ccncc1,16%,-1,-21%,0
COc1ccc(S(=O)(=O)Nc2ccccc2C(=O)N2CCOCC2)cc1C,2%,-22,18%,0
O=C(/C=C/c1ccc(S(=O)(=O)N2CCOCC2)cc1)Nc1ccc(F)c(F)c1F,·,-3,21µM*,·
O=[N+]([O-])c1cccc(/C=N/Nc2nc(NCc3ccccc3)nc(N3CCOCC3)n2)c1O,-19%,-20,21µM*,-4
